Measurements taken from PubChem BioAssay AID1159574 (Broad Institute, 2015).
Measured potencies and affinities stand elsewhere. Activity calls are given as the source filed them.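 How the source made its calls: active means growth inhibitors whose fitted half-maximal dose is no more than twice the top valid dose; inconclusive means flat curve with 30 to 70% inhibition, or unreliable fit; inactive means the rest.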

Test: P. falciparum Dd2 blood-stage growth inhibition, dose response, SYBR Green fluorescence, erythrocytes, dry powder, set 2 (AID 1159574)

With `O=C(c1ccccc1F)N1CC(=O)N2[C@@H](CO)[C@@H](c3ccc(-c4cccnc4)cc3)[C@@H]2C1` the outcome was “inactive”.

For `O=C(c1ccccc1F)N1CC(=O)N2[C@@H](CO)[C@H](c3ccc(-c4cccnc4)cc3)[C@@H]2C1`, the outcome was “inactive”.
